# aSyn 5UTR act = Activators working through SNCA 5'UTR binding (MLPCN). activity score, % (tested at 7.5 µM), hits read low. 300,000 compounds, 7.1% hits. alpha-synuclein 5'UTR reporter, activators screen; in the data active = activity score below about -60%
# Starred values were filed as active, the others as inactive. A selection follows.
SMILES,aSyn 5UTR act
COc1ccc(-c2cc3ccccc3oc2=O)cc1NC(=O)c1ccc(Br)o1,-94*
Cc1cc(=O)oc2cc(OCc3ccccc3)ccc12,-130*
C[C@@H](C(=O)Nc1ccc2c(c1)OCCO2)n1nnc2ccccc2c1=O,-89*
N#CC(c1ccc(Cl)cc1)c1ccc2c(C(F)(F)F)cc(C(F)(F)F)nc2n1 (stereo not drawn),112
Cc1ccc(SCC(=O)c2c(C)nc3ccccn23)cc1,-85*
C=CCN=c1scc(-c2ccccc2)n1/N=C/c1ccccn1,-68*
COc1ccc(-c2cc3c(nn2)-c2ccccc2C3=O)cc1,98
c1ccc(-c2noc(CN3CCOCC3)n2)cc1,-63*
CCCc1cc(C(=O)Nc2cccc(Cl)c2C)no1,-150*
CCOC(=O)c1cc(-c2ccccc2)nn1Cc1cc(CC)no1,-100*
COc1ccccc1C1=NN(C(=S)Nc2ccccc2)C(c2ccco2)C1 (stereo not drawn),-154*
Fc1ccc2nc(Nc3ccccc3)sc2c1,-172*
CCSc1nsc(NC(=O)Nc2ccc(F)cc2F)n1,-138*
CCCOc1ncnc2c1sc1nc3c(cc12)COC(C)(C)C3,-112*
N#Cc1cc2cc3c(cc2nc1N1CCCCC1)OCCO3,-222*
CCc1cc2c(=O)c(-c3nc4ccccc4n3C)c(COCC(=O)O)oc2cc1O,-81*
CC(=O)Nc1cccc(-c2csc(Nc3cc(C)ccn3)n2)c1,-63*
CSCc1ccc(C(=O)Nc2ccc(C(N)=O)cc2)cc1,-141*
COc1ccc(S(=O)(=O)N2c3cc(Cl)ccc3Oc3nc4ccccc4nc32)cc1,100
Cc1nc(NC(=O)c2cccc(Cl)c2)sc1C(=O)N1CCCCC1,-138*
COc1ccc(-c2noc(C3CCCN(C(=O)Nc4ccccc4)C3)n2)cc1 (stereo not drawn),-102*
CC[n+]1c(/C=C/c2ccc(OC(C)=O)c(OC)c2)ccc2ccccc21,-72*
O=C(NNC(=S)Nc1ccc(Br)cc1)c1ccccc1,-107*
Cc1nnc(SCC(=O)c2cc(C)n(C3CC3)c2C)s1,-146*
CC(C)(C)c1ccc(NC(=O)COC(=O)C2=COCCO2)cc1,-90*
SMILES,aSyn 5UTR act
Cc1ccc(-n2nc3ccc(NC(=S)NC(=O)/C=C/c4ccco4)cc3n2)cc1,-96*
N#C/C(=C\C=C\c1ccccc1[N+](=O)[O-])C(=O)NC1CCCCC1,-132*
CCOC(=O)c1cnn(-c2ccc(C(F)(F)F)cn2)c1N,-277*
C#CCN1C(=O)S/C(=C\c2ccc(-c3ccc(C(=O)O)cc3C)o2)C1=O,-191*
O=C(CSc1n[nH]c(-c2ccccn2)n1)Nc1ccc(Cl)cc1,74
CCN(CC)CCN1C(=O)C(=O)/C(=C(/O)c2ccc(OC(C)C)cc2)C1c1cccs1 (stereo not drawn),-122*
Cc1cc(C)n(-c2nc3ccccc3c(=O)n2OCC(N)=O)n1,-63*
O=C(O)CSCC(=O)Nc1ccc(C2CCCCC2)cc1,108
Cc1ccn2c(NC3CCCC3)c(-c3cccs3)nc2c1,-116*
N/C(=N\OC(=O)COc1ccccc1)c1cccnc1,-113*
CCN(CC)c1ccc(C(=O)OCc2cc(=O)oc3cc(O)ccc23)cc1,117
O=C(Nc1ccc2c(c1)OCCO2)c1ccc(Cl)c(Cl)c1,-131*
Cc1ccc(CNc2ccc(Cl)cc2[N+](=O)[O-])cc1,-76*
COc1ccc2oc(C(=O)NC3CCCCC3)c(C)c2c1,-99*
Cc1cccc(C(=O)O/N=C(\N)c2ccc(Br)cc2)c1,-211*
Cc1ccc(-c2csc(NC(=S)NC(=O)c3cccs3)n2)cc1,-77*
O=C(Nc1ccc2c(c1)OCCO2)c1cccc(S(=O)(=O)N2CCOCC2)c1,-88*
CCc1ccc(-c2cc(N)n(-c3ccccc3)n2)cc1,-121*
O=C(O)CCCC(=O)Nc1ccc(OCc2nc3ccccc3s2)cc1,-67*
O=C(COc1ccc(/C=N/NC(=O)c2ccncc2)cc1)Nc1ccccc1,-72*
O=[N+]([O-])c1ccccc1/C=C/C=N/N1CCCCC1,-205*
Cc1ccc(N/C=C/C(=O)c2ccc(C)cc2)cc1,-241*
CN(c1ccccc1)c1nc2ccsc2c(=O)s1,-124*
CC(=O)Nc1ccc(S(=O)(=O)NC(CC(=O)NCCc2ccccc2)C(C)C)cc1 (stereo not drawn),-109*
N#C/C(=C\C=C\c1ccccc1)C(=O)NCc1cccnc1,-70*
SMILES,aSyn 5UTR act
CCN(CC)CC(=O)Nc1ccc(C)cc1Br,-77*
N#C/C(=C\c1ccc([N+](=O)[O-])cc1)C(=O)Nc1ccccc1O,-112*
CCOC(=O)c1ccc(NC(=O)C(CC)CC)cc1,-98*
Cn1c(NC(=O)CCC2CCCCC2)cc(=O)n(C)c1=O,-63*
COc1ccc(N=C2C(=Nc3ccc(OC)cc3)N(c3ccc(N(C)C)cc3)C(=S)N2c2ccc(OC)cc2)cc1,99
CN(C)CCNC(=O)c1cc2sc3ccccc3c2s1,-127*
Fc1cccc(NC(=S)NNc2ccccc2)c1,-140*
COc1ccc(/C=C2\CCCC(C(=O)C(F)(F)F)=C2O)cc1,-67*
CCC(=O)NC(c1ccc(C)cc1)c1ccc2cccnc2c1O (stereo not drawn),81
Cc1cccc(NC(=O)c2ccc3c(c2)OCCO3)c1C,-113*
CCn1c(C)nc2cc(C(=O)OC(C(F)(F)C(F)F)C(F)(F)C(F)F)ccc21,-73*
CCC(=O)N1N=C(c2ccc(NS(C)(=O)=O)cc2)CC1c1ccc(N(C)C)cc1 (stereo not drawn),-102*
Cc1ccc2nc(NC(=O)c3ccco3)sc2c1,85
O=C1CCCC(O)=C1C=Nc1ccc2c(c1)oc1ccccc12,-168*
C/C(CC(=O)Nc1ccc2c(c1)OCCO2)=N\NC(=O)c1ccccn1,-143*
O=C(CCN1C(=O)/C(=C/c2ccccc2)SC1=S)N1CCCCCC1,-62*
COc1ccc(C(=O)N/N=C(/C)c2cccc(NC(=O)c3ccccc3F)c2)cc1,-79*
CCn1nc(C)c(C(=O)Nc2cc(Oc3cc(C)cc(C)c3)cc([N+](=O)[O-])c2)c1C,50
Cc1cc(C)n2nc(C(=O)Nc3ccc4c(c3)CCC4)nc2n1,-101*
O=C(NC(=S)Nc1cc([N+](=O)[O-])ccc1Cl)c1ccccc1,-85*
O=C(/C=C/c1cccc2ccccc12)N1CCOCC1,-63*
O=C(NCc1ccco1)Nc1ccc2nsnc2c1,-76*
COc1ccc(OCC(=O)Nc2nc3ccccc3[nH]2)cc1,-123*
CN(c1ccc(C(=O)Nc2nccs2)cc1)S(=O)(=O)c1ccccc1,-104*
O=C(COc1cc(Cl)ccc1Cl)Nc1ccc2c(c1)CCC2,-64*
SMILES,aSyn 5UTR act
CC(=O)Oc1ccc(-c2cc3ccccc3oc2=O)cc1,-135*
COc1ccc(C(=O)Nc2ccccc2C(=O)Nc2ccccn2)cc1,-104*
COc1cccc(C(=O)Nc2ccc3nc4n(c(=O)c3c2)CCCC4)c1,-76*
CCc1ccc2c(c1)C1(C(=O)N2)N2CCCC2C(C(=O)c2ccc3ccccc3c2)C12C(=O)Nc1ccccc12 (stereo not drawn),-127*
CN(c1ccc(O)cc1)S(=O)(=O)c1ccc2ccccc2c1,-111*
CC(=O)Nc1ccccc1OCC(=O)c1cc(C)n(Cc2cccs2)c1C,-150*
c1ccc(-c2cn3nc4c(nc3n2)CCCC4)cc1,109
Cc1cccc2sc(NC(=O)C3CCCO3)nc12 (stereo not drawn),-126*
COc1cc(/C=N/NC(=O)c2cccs2)ccc1OCc1ccccc1,-105*
Cc1ccc(Nc2nc(CSc3nnc(-c4ccccc4C)n3C)cs2)cc1,-93*
CN1C2CCC1/C(=C\c1ccc(F)cc1)C(=O)/C2=C/c1ccc(F)cc1,-134*
COc1ccc(NCC(=O)Nc2ccccc2C#N)cc1Cl,-68*
CCCc1ccc(OC(=O)c2ccc(O)cc2Cl)cc1,-63*
O=C(CSCc1cccc(F)c1)NCc1ccccc1,-75*
O=c1oc(-c2ccccc2)cc(Cl)c1Cl,-198*

# Screens (PubChem BioAssay)
